# Screening data as filed in PubChem.
# EWS-Fli block = EWS/Fli-driven NR0B1 reporter inhibitors, primary screen, A673 cells, NR0B1 luciferase, luminescence, MLPCN library. 350,000 tested, 0.67% active. viability-normalised. inhibition, % at 12.6 µM. AID 651661, 2012;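 active = mean inhibition of at least 50% after viability correction, with every replicate also passing that limit; inconclusive = mean reaches 50% but only one of two replicates passes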;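 also: firefly luciferase signal divided by Alamar Blue viability fluorescence both relative to DMSO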
# INS-1E GSIS act = GLuc luminescence reporter in INS-1E cells, primary screen for activators of glucose-dependent secretion of insulin; INS-1E GLuc reporter insulin secretion, 2-3 h; activation, % at 16.6 µM; 370,000 tested, 0.61% active;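 active = lowest replicate activation of at least 40%, so every replicate reaches that level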;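 also: 0% = median of neutral control wells and 100% = median of IBMX positive control wells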
# miR-122 sensor = miR-122 Renilla sensor signal increase in Huh7, primary screen, miR-122 inhibitor project, cell-based, single point, plate reader; Huh7 miR-122 Renilla luciferase sensor, 48 h; neutral wells = 0, positive control = 100; 340,000 tested, 0.3% active; activation (reporter increase), % at 12.5 µM;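 active = mean replicate activation score at least 90 and every replicate individually at or above 90; inconclusive = only one of the two criteria met; inactive = neither criterion met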;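 also: higher luciferase means less miR-122 activity so hits act as miR-122 inhibitors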
# PAX8 reporter = inhibitors of PAX8-driven TPO luciferase reporter, primary screen, RMG-I cells, single concentration; SteadyGlo, 24 h; inhibition, % at 12.6 µM; 360,000 tested, 1.2% active; AID 652154, 2013;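 active = mean replicate inhibition at least 60% with every replicate also reaching 60%; inconclusive = only one of the two criteria is met; inactive = mean below 60% and not all replicates reaching 60%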;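 also: luciferase light reporting Pax8 driven TPO promoter activity; plate controls were median of neutral control wells for no effect and mitoxantrone controls for full effect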
# C2C12 statin = suppressors of statin myotoxicity in C2C12 myotubes, primary screen, cell-based, single point, plate reader; C2C12 myotubes + simvastatin, ATP luminescence, 48 h; scaled: DMSO 0, geranylgeraniol control 100; rescue of ATP level, % at 7.49 µM; 330,000 tested, 0.78% active; AID 602340, 2012;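 active = mean ATP rescue above about 67%, or every replicate alone reaching that limit, limit read from the data, passing the limit was not always enough; inconclusive = no clear call, values can overlap the other calls; inactive = mean under the limit and some replicate under it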;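 also: myotubes were challenged with 10 µM simvastatin during compound exposure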
# Env fusion inh = inhibitors of HIV-1 Env-driven cell-cell fusion, primary screen, HeLa-JRFL effector, CEM21 target cells, luciferase; inhibition, % at 12.3 µM; 360,000 tested, 1.1% active; AID 651610, 2012;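 active = mean replicate inhibition score of at least 50 and every replicate individually at or above 50; inconclusive = only one of the two criteria met; inactive = mean below 50 and not all replicates reaching 50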;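 also: 0% = plate neutral controls and 100% = maraviroc near 300 nM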
# * = called active by the depositor; ? = inconclusive; nt = no result shown; [ ] = another dose, or the depositor's remark. In the library only some 3.1% were active in any assay of this set; here they are far more common.
SMILES,EWS-Fli block,INS-1E GSIS act,miR-122 sensor,PAX8 reporter,C2C12 statin,Env fusion inh
Cc1ccc2nc(Nc3nc(-c4ccccc4)cc(=O)[nH]3)nc(C)c2c1,nt,11.6,-0.4,nt,6.4,nt
CC(C)N1C(=O)CC(Nc2ccc(N3CCOCC3)cc2)C1=O (configuration not stated),nt,nt,182.9*,-61.9,-22.5,-67.0
CCN(CCNC(=O)C1CCN(Cc2nc(-c3cccc(Cl)c3)oc2C)CC1)c1ccccc1,nt,nt,-1.7,nt,-73.3,55.3*
CN(C)c1ccc(NC(=S)c2ccccn2)cc1,86.2*,-17.6,-9.0,?,-32.4,26.8
CNC[C@@H]1Oc2ccc(NS(=O)(=O)c3ccc(OC)cc3)cc2CC(=O)N([C@@H](C)CO)C[C@@H]1C,-0.9,25.6,-1.9[16.7 µM],-13.0,-8.1,-11.3[16.7 µM]
C[C@@H]1CN([C@H](C)CO)S(=O)(=O)c2ccc(/C=C/c3ccccc3)cc2O[C@@H]1CN(C)C(=O)c1cccnc1,-3.7,-4.4,-32.3[16.7 µM],nt,nt,25.9[16.7 µM]
CC[n+]1ccc(/C=C/c2c[nH]c3ccccc23)cc1,22.3,-50.4,nt,75.5*,-89.2,?
COC(=O)c1ccc2nc(NC(=O)C(C)(C)C)sc2c1,54.5*,-23.6,nt,13.2,nt,-47.3
Cc1noc(C)c1S(=O)(=O)N(C)C[C@@H]1Oc2ccc(NC(=O)NC3CCCCC3)cc2CC(=O)N([C@H](C)CO)C[C@@H]1C,1.4,-9.4,-0.7[16.7 µM],2.8,-38.2,77.8*[16.7 µM]
CC(=O)c1cc(C#N)c(Oc2ccccc2)nc1C,nt,nt,-5.8,nt,104.8*,nt
CCc1cccc(NC(=O)C2CCCN2S(=O)(=O)c2ccc3c(c2)n(C)c(=O)c(=O)n3C)c1 (configuration not stated),-2.4,45.8*,-2.2,14.9,6.5,-5.0
CC(=O)c1cccc(NC(=O)C(C)N2CCc3ccccc3C2)c1 (configuration not stated),3.6,20.2,128.3*,14.7,3.0,0.0
COc1ccc(/C=N/NC(=O)CN(C2=NS(=O)(=O)c3ccccc32)c2ccccc2)cc1OC,nt,59.8*,nt,-11.2,nt,-3.6
CCCCCc1cc(=O)oc2c(C(CCN3CCCC(C)C3)c3ccc4c(c3)OCO4)c(OC)cc(OC)c12 (configuration not stated),13.7,36.4,nt,1.3,-28.4,16.3
C[C@H]1CN([C@@H](C)CO)C(=O)c2cc(NC(=O)Cn3cnnn3)ccc2O[C@@H]1CN(C)S(=O)(=O)c1ccc(F)cc1,-4.2,9.1,18.0[16.7 µM],nt,26.2,-17.3[16.7 µM]
O=C(C[C@@H]1C[C@@H]2c3cc(NC(=O)CC4CC4)ccc3O[C@@H]2[C@H](CO)O1)NCc1ccc2c(c1)OCO2,-1.1,-4.9,3.8[16.7 µM],-10.3,-7.4,-3.3[16.7 µM]
CCN(CC(=O)Nc1cc(Cl)ccc1C)C(=O)c1ccc(=O)n(Cc2ccccc2)n1,nt,-14.7,nt,31.4,6.9,109.7*
C/C(=N\NC(=O)c1cc2ccccc2cc1O)c1ccccn1,nt,-8.8,19.1,58.8,-168.0,59.0*
OCCNC(=S)NCCc1ccccc1,nt,-3.1,nt,3.1,nt,5.0
NC(=O)[C@H]1[C@@H]2C(=O)O[C@@H](c3ccccc3)[C@@H](c3ccccc3)N2[C@@H](c2ccccc2OCCO)[C@]12C(=O)Nc1ccccc12,38.2,nt,nt,?,nt,-177.6[16.7 µM]
CCOc1ccc(C(=O)OCC(=O)NC2CCCC2)cc1OCC,9.5,41.2*,-5.8,-12.3,3.0,9.5
O=P(OC1CCCCC1)(OC1CCCCC1)C(O)c1cccnc1 (configuration not stated),3.8,0.4,6.6,17.9,12.8,-1.8
O=C(Nc1cccc(F)c1)N[C@H]1CC[C@@H](CCNS(=O)(=O)c2cccc(Cl)c2)O[C@H]1CO,42.8,-27.6,nt,-4.9,-4.2,95.6*[16.7 µM]
C[C@H]1CN([C@@H](C)CO)C(=O)Cc2cc(NS(=O)(=O)c3ccccc3)ccc2O[C@@H]1CN(C)S(=O)(=O)c1ccc(Cl)cc1,1.9,-8.4,0.8[16.7 µM],-2.8,13.4,-9.6[16.7 µM]
Cc1noc(C)c1NC(=O)N(C)C[C@H]1Oc2ccc(NC(=O)Nc3cccc4ccccc34)cc2CC(=O)N([C@H](C)CO)C[C@@H]1C,3.9,-1.4,6.6[16.7 µM],16.1,15.4,27.7[16.7 µM]
CC1CCc2c(sc3nc(C(C)(C)C)nc(N4CCN(C(=O)CCl)CC4)c23)C1 (configuration not stated),68.7*,nt,-8.5,22.4,-13.9,6.3
COc1ccc(-c2cccc(NS(=O)(=O)c3ccccc3[N+](=O)[O-])c2)nn1,-7.6,20.3,3.9,-12.6,10.3,-2.2
C[C@H]1CCCCO[C@H](CN(C)C(=O)CCC(F)(F)F)[C@@H](C)CN([C@@H](C)CO)C(=O)c2cc(NS(=O)(=O)c3ccc(F)cc3)ccc2O1,2.4,-11.8,-0.2[16.7 µM],-13.5,nt,33.6[16.7 µM]
